The values that follow come from PubChem BioAssay (NCI).

Compounds without any hit were thinned out: in the full panel of roughly 79,000, 15% have a hit. Unmarked numbers belong to inactive results. Activity calls are given as the source filed them. Rule as the data show it: active = growth inhibition above about 70%; inactive = the rest.

A short description of assay [1]: NCI Yeast Anticancer Drug Screen. Data for the rad50 strain (AID 155).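 Also: 0% = growth of vehicle-only cultures of the same strain.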 As to conditions: S. cerevisiae rad50 strain growth inhibition, stronger effect = higher value. A digest of the protocol:
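Readout: growth inhibition relative to vehicle-treated cultures. Compound exposure was carried out in a genetically defined yeast strain deficient in DNA damage repair.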

Assay [2] can be described thus: NCI Yeast Anticancer Drug Screen. Data for the mec2-1 strain (AID 157). Conditions: S. cerevisiae mec2-1 strain, stronger effect = higher value. A digest of the protocol:
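Vehicle-treated cultures served as reference for growth inhibition of compound-exposed mec2-1 yeast.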

Assay [3] in a line: NCI Yeast Anticancer Drug Screen. Data for the sgs1 mgt1 strain (AID 161).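 Also: 0% = growth of cultures given vehicle only.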 Conditions: S. cerevisiae sgs1 mgt1 strain, stronger effect = higher value. A digest of the protocol:
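Read-out: growth inhibition vs vehicle controls. Cells: mutant yeast strain deficient in DNA damage repair.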

Assay [4] can be described thus: NCI Yeast Anticancer Drug Screen. Data for the cln2 rad14 strain (AID 165).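 Also: 0% = growth equal to vehicle treated cultures.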 Conditions: S. cerevisiae cln2 rad14 strain, stronger effect = higher value. In outline:
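Each compound was tested on cln2 rad14 yeast. Inhibition of growth was calculated against vehicle-exposed controls.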

Assay [5] is described as follows: NCI Yeast Anticancer Drug Screen. Data for the bub3 strain (AID 167). Conditions: S. cerevisiae bub3 mutant strain, stronger effect = higher value. In outline:
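Readout: yeast growth inhibition, expressed relative to vehicle-only wells. The test organism is a mutant strain from a panel with lesions in DNA repair or checkpoint genes.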

A short description of assay [6]: NCI Yeast Anticancer Drug Screen. Data for the mlh1 rad18 strain (AID 175). Conditions: S. cerevisiae mlh1 rad18 strain growth inhibition, stronger effect = higher value. A digest of the protocol:
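Vehicle-treated cultures served as the reference for growth inhibition in a yeast strain carrying DNA damage repair alterations exposed to each compound.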

[7] abbreviates: at 5.0 µM (retest, dose inferred, filed as 0.5).
The mark [8] stands for this setting: at 50.0 µM (retest, dose inferred, filed as 5.0).

Turning to `O=C(O)c1cc(-c2ccc3c(c2)Nc2ccccc2S3)nc2ccc(F)cc12`, the growth inhibition was 16% in assay [1] (setting [7]); 98% (active) in assay [1] (setting [8]); 99% (active) in assay [1] (at 50.0 µM); -40% in assay [2] (setting [7]); 98% (active) in assay [2] (setting [8]); 99.1% (active) in assay [2] (at 50.0 µM). For the same compound, the growth inhibition in assay [3] (setting [7]) is 12%; in assay [3] (setting [8]), 99% (active); in assay [3] (at 50.0 µM) it was 98.8% (active); in assay [4] (setting [7]), 22%; in assay [4] (setting [8]), 97% (active); in assay [4] (at 50.0 µM), 98.7% (active). The growth inhibition in assay [5] (setting [7]) was 33%; in assay [5] (setting [8]), 97% (active); in assay [5] (at 50.0 µM) it was 98% (active); in assay [6] (setting [7]) it was 18%; in assay [6] (setting [8]), 96% (active); in assay [6] (at 50.0 µM), 98.7% (active).
Turning to `COC(=O)C1=C(CS(=O)c2ccccc2[N+](=O)[O-])ON(C)C1c1ccccc1` (stereo not given), the growth inhibition in assay [1] (setting [7]) is 3%; in assay [1] (setting [8]) it was 49%; in assay [1] (at 50.0 µM) it was 6.55%; in assay [2] (setting [7]) it was -9%; in assay [2] (setting [8]), 66%; in assay [2] (at 50.0 µM) it was 53.1%. The growth inhibition in assay [3] (setting [7]) was 13%; in assay [3] (setting [8]) it was 74% (active); in assay [3] (at 50.0 µM), 56.8%; in assay [4] (setting [7]), -4%; in assay [4] (setting [8]) it was 11%; in assay [4] (at 50.0 µM) it was 22.2%. Besides, the growth inhibition in assay [5] (setting [7]) is -3%; in assay [5] (setting [8]), 45%; in assay [5] (at 50.0 µM), 59.4%; in assay [6] (setting [7]) it was 5%; in assay [6] (setting [8]), 13%; in assay [6] (at 50.0 µM) it was 68.5%.
On to `CCOc1ccc2c(c1)nc1cc(Cl)ccc1[n+]2C`, for which the growth inhibition in assay [1] (setting [7]) was 9%; in assay [1] (setting [8]), 81% (active); in assay [1] (at 50.0 µM), 85.5% (active); in assay [2] (setting [7]), 12%; in assay [2] (setting [8]), 84% (active); in assay [2] (at 50.0 µM), 87.2% (active). In addition, the growth inhibition in assay [3] (setting [7]) is -2%; in assay [3] (setting [8]) it was 82% (active); in assay [3] (at 50.0 µM), 86.5% (active); in assay [4] (setting [7]) it was 8%; in assay [4] (setting [8]), 68%; in assay [4] (at 50.0 µM), 75.2% (active). Besides, the growth inhibition in assay [5] (setting [7]) was 26%; in assay [5] (setting [8]) it was 88% (active); in assay [5] (at 50.0 µM) it was 82.8% (active); in assay [6] (setting [7]), 18%; in assay [6] (setting [8]), 81% (active); in assay [6] (at 50.0 µM), 89.7% (active).
For the compound `Nc1ccc2c(c1)CCc1ccccc1-2`, the growth inhibition in assay [1] (setting [7]) is 1%; in assay [1] (setting [8]), 40%; in assay [1] (at 50.0 µM), 83.3% (active); in assay [2] (setting [7]), -27%; in assay [2] (setting [8]), 10%; in assay [2] (at 50.0 µM), 43.6%. The growth inhibition in assay [3] (setting [7]) was 2%; in assay [3] (setting [8]) it was 52%; in assay [3] (at 50.0 µM), 89.8% (active); in assay [4] (setting [7]), -5%; in assay [4] (setting [8]), 8%; in assay [4] (at 50.0 µM), 50.4%. The growth inhibition in assay [5] (setting [7]) was -7%; in assay [5] (setting [8]) it was 65%; in assay [5] (at 50.0 µM), 81.5% (active); in assay [6] (setting [7]), 2%; in assay [6] (setting [8]), 45%; in assay [6] (at 50.0 µM), 86.5% (active).
`[N-]=[N+]=NCC(O)c1ccc2c(c1)[nH]c1ccccc12` (stereo not given): the growth inhibition in assay [1] (setting [7]) was -11%; in assay [1] (setting [8]), 30%; in assay [1] (at 50.0 µM), 47.9%; in assay [2] (setting [7]) it was -7%; in assay [2] (setting [8]), 30%; in assay [2] (at 50.0 µM), 29.6%. Further, the growth inhibition in assay [3] (setting [7]) was -5%; in assay [3] (setting [8]), 41%; in assay [3] (at 50.0 µM), 27.6%; in assay [4] (setting [7]), -8%; in assay [4] (setting [8]), 23%; in assay [4] (at 50.0 µM), 81.8% (active). For the same compound, the growth inhibition is -4% in assay [5] (setting [7]); 36% in assay [5] (setting [8]); 64% in assay [5] (at 50.0 µM); 24% in assay [6] (setting [7]); 68% in assay [6] (setting [8]); 75.4% (active) in assay [6] (at 50.0 µM).
For the compound `Cc1ccc(C(=O)/C=C/c2ccco2)c(C)c1`, the growth inhibition was -9% in assay [1] (setting [7]); -12% in assay [1] (setting [8]); 11.3% in assay [1] (at 50.0 µM); -42% in assay [2] (setting [7]); 1% in assay [2] (setting [8]); 25.9% in assay [2] (at 50.0 µM). For the same compound, the growth inhibition in assay [3] (setting [7]) was -14%; in assay [3] (setting [8]) it was 15%; in assay [3] (at 50.0 µM), 63.8%; in assay [4] (setting [7]), -14%; in assay [4] (setting [8]), 5%; in assay [4] (at 50.0 µM), 25.8%. Besides, the growth inhibition in assay [5] (setting [7]) was 2%; in assay [5] (setting [8]), 4%; in assay [5] (at 50.0 µM), 54.5%; in assay [6] (setting [7]), -20%; in assay [6] (setting [8]), 61%; in assay [6] (at 50.0 µM) it was 17.6%.
For the compound `Cc1nc(-c2cccc(Cl)c2)oc1-c1ccccc1`, the growth inhibition in assay [1] (setting [7]) is 2%; in assay [1] (setting [8]), 78% (active); in assay [1] (at 50.0 µM) it was 28.4%; in assay [2] (setting [7]), 8%; in assay [2] (setting [8]), 78% (active); in assay [2] (at 50.0 µM) it was 27.8%. The growth inhibition in assay [3] (setting [7]) is 17%; in assay [3] (setting [8]), 85% (active); in assay [3] (at 50.0 µM), 40.2%; in assay [4] (setting [7]) it was 1%; in assay [4] (setting [8]) it was 80% (active); in assay [4] (at 50.0 µM), 53.4%. Moreover, the growth inhibition in assay [5] (setting [7]) was -3%; in assay [5] (setting [8]), 76% (active); in assay [5] (at 50.0 µM), 47.8%; in assay [6] (setting [7]), 4%; in assay [6] (setting [8]), 76% (active); in assay [6] (at 50.0 µM) it was 58.5%.
For the compound `CC(C)CCCC(C)C1CCC2(C)C3=CCC4C(C)(CCC(O)C4(C)C)C3=CCC12C` (stereo not given), the growth inhibition was 0% in assay [1] (setting [7]); 83% (active) in assay [1] (setting [8]); 89% (active) in assay [1] (at 50.0 µM); -18% in assay [2] (setting [7]); 94% (active) in assay [2] (setting [8]); 73% (active) in assay [2] (at 50.0 µM). The growth inhibition in assay [3] (setting [7]) is 11%; in assay [3] (setting [8]), 95% (active); in assay [3] (at 50.0 µM), 98% (active); in assay [4] (setting [7]), -8%; in assay [4] (setting [8]), 84% (active); in assay [4] (at 50.0 µM), 97.7% (active). Besides, the growth inhibition in assay [5] (setting [7]) is -6%; in assay [5] (setting [8]), 95% (active); in assay [5] (at 50.0 µM) it was 93.3% (active); in assay [6] (setting [7]) it was 21%; in assay [6] (setting [8]), 97% (active); in assay [6] (at 50.0 µM), 90.8% (active).
As for `NNc1ccc(Br)cc1`, the growth inhibition in assay [1] (setting [7]) was 83% (active); in assay [1] (setting [8]), 98% (active); in assay [1] (at 50.0 µM) it was 90.3% (active); in assay [2] (setting [7]), 83% (active); in assay [2] (setting [8]), 98% (active); in assay [2] (at 50.0 µM), 92.2% (active). In addition, the growth inhibition was 96% (active) in assay [3] (setting [7]); 99% (active) in assay [3] (setting [8]); 92.7% (active) in assay [3] (at 50.0 µM); 47% in assay [4] (setting [7]); 98% (active) in assay [4] (setting [8]); 90.5% (active) in assay [4] (at 50.0 µM). The growth inhibition in assay [5] (setting [7]) was 98% (active); in assay [5] (setting [8]), 96% (active); in assay [5] (at 50.0 µM), 91% (active); in assay [6] (setting [7]) it was 33%; in assay [6] (setting [8]), 100% (active); in assay [6] (at 50.0 µM) it was 89.7% (active).
For the compound `COc1ccc2nc3cc(Cl)ccc3c(NCCCN(Cc3cc(OC)c(OC)c(OC)c3)Cc3cc(OC)c(OC)c(OC)c3)c2c1`, the growth inhibition in assay [1] (setting [7]) was 45%; in assay [1] (setting [8]), 72% (active); in assay [1] (at 50.0 µM) it was 62.4%; in assay [2] (setting [7]), 29%; in assay [2] (setting [8]), 58%; in assay [2] (at 50.0 µM), 34.6%. In addition, the growth inhibition in assay [3] (setting [7]) is 38%; in assay [3] (setting [8]), 62%; in assay [3] (at 50.0 µM), 45.6%; in assay [4] (setting [7]), 32%; in assay [4] (setting [8]), 43%; in assay [4] (at 50.0 µM), 33.4%. Besides, the growth inhibition was 37% in assay [5] (setting [7]); 83% (active) in assay [5] (setting [8]); 56.6% in assay [5] (at 50.0 µM); 48% in assay [6] (setting [7]); 80% (active) in assay [6] (setting [8]); 73.5% (active) in assay [6] (at 50.0 µM).
